Values joined by “and” are separate entries in the source; they are usually repeats but may differ in a detail not shown here. Equal values may be shown once. Results filed as inconclusive are left out. Active and inactive are the calls of the source. How the source made its calls, unless noted: active means hit-call score of the fitted dose curve at least 0.9, where 1 is the maximum; inconclusive means response in the unintended direction; inactive means score below 0.9.
Key:
[1] = TOX21_p53_BLA_p2_viability: Viability Assessment in the Tox21 HCT-116 p53 Agonism Beta-lactamase Assay, Phase 2 (AID 2283591);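 further: actives lower the ATP signal meaning cytotoxicity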
Method in brief: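 Cytotoxicity readout: CellTiter-Glo ATP luminescence, 30 min at room temperature, after the beta-lactamase read. Cells were HCT116 exposed 16 h at 37C to compounds pin-transferred at 217-fold dilution from DMSO stocks.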

[2] = target: Cellular tumor antigen p53 (Homo sapiens) (UniProt P04637); assay: TOX21_p53_BLA_p2_ratio: Tox21 HCT-116 p53 Agonism Beta-lactamase Assay, Ratio, Phase 2 (AID 2283592)
Chain of Cellular tumor antigen p53 (Homo sapiens) (P04637 whole entry, looked up): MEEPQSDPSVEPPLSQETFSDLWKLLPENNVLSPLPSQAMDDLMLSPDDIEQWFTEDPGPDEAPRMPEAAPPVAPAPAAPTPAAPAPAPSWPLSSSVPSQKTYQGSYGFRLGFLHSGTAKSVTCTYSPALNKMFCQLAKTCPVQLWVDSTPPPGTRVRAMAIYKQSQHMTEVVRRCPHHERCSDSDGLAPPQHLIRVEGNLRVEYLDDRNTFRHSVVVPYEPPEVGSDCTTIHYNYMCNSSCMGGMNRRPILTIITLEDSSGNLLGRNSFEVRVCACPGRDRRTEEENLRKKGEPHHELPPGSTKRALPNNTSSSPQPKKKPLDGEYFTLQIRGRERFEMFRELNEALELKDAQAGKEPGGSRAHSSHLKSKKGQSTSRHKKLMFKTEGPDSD
Method in brief: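 Readout: blue/green (460/530 nm) FRET emission ratio after 2 h CCF4-AM loading at room temperature, excitation 405 nm. HCT116 p53 bla cells, 16 h compound exposure at 37C, 5% CO2; agonist direction fitted against DMSO baseline.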

[3] = TOX21_p53_BLA_p3_viability: Viability Assessment in the Tox21 HCT-116 p53 Agonism Beta-lactamase Assay, Phase 3 (AID 2283593);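 further: cells exposed to compound for 16 h before reading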
Method in brief: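 Cellular ATP was quantified by CellTiter-Glo luminescence, read after 30 min at room temperature. Beforehand, HCT116 cells (4000/well) received compound 5 h post-seeding, 217-fold diluted from DMSO, then incubated 16 h at 37C.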

[4] = target: Cellular tumor antigen p53 (Homo sapiens) (UniProt P04637); assay: TOX21_p53_BLA_p3_ratio: Tox21 HCT-116 p53 Agonism Beta-lactamase Assay, Ratio, Phase 3 (AID 2283596)
Method in brief: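 Cells were seeded at 4000/well, rested 5 h at 37C, then dosed with DMSO compound solutions (217-fold dilution) for 16 h. CCF4-AM substrate was loaded for 2 h at room temperature, and the 460/530 nm emission ratio was fitted for gain of signal versus DMSO.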

[5] = TOX21_p53_BLA_p4_viability: Viability Assessment in the Tox21 HCT-116 p53 Agonism Beta-lactamase Assay, Phase 4 (AID 2283597);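 further: hits lower the luminescence signal meaning cytotoxicity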
Method in brief: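 ATP content by CellTiter-Glo luminescence, 30 min RT, read after the beta-lactamase ratio step. Cells: HCT116, 4000/well, compound added after 5 h, exposure 16 h at 37C. Signal loss = reduced viability.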

[6] = target: Cellular tumor antigen p53 (Homo sapiens) (UniProt P04637); assay: TOX21_p53_BLA_p5_ratio: Tox21 HCT-116 p53 Agonism Beta-lactamase Assay, Ratio, Phase 5 (AID 2283599)
Method in brief: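 Beta-lactamase reporter ratio (blue 460 nm over green 530 nm, 405 nm excitation) after 2 h CCF4-AM loading, in HCT-116 cells exposed 16 h at 37 C to compounds pinned at 217-fold dilution. Increases relative to DMSO baseline scored.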

[7] = TOX21_p53_BLA_p5_viability: Viability Assessment in the Tox21 HCT-116 p53 Agonism Beta-lactamase Assay, Phase 5 (AID 2283600)
Method in brief: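 ATP luminescence (CellTiter-Glo, 30 min, RT) served as the viability read-out, with loss of signal indicating cytotoxicity. Compounds in DMSO were pinned at a 217-fold dilution onto 4000 cells/well and incubated 16 h, 37C.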

[8] = target: Cellular tumor antigen p53 (Homo sapiens) (UniProt P04637); assay: TOX21_p53_BLA_p4_ratio: Tox21 HCT-116 p53 Agonism Beta-lactamase Assay, Ratio, Phase 4 (AID 2283601)
Method in brief: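 Signal is the blue/green (460nm/530nm) ratio of cleaved versus uncleaved CCF4-AM substrate, read after 2 h substrate loading. Cells were HCT116 carrying the p53-responsive beta-lactamase reporter, dosed 16 h at 37C, 5% CO2; CellTiter-Glo measured in parallel.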

[9] = CCTE_Harrill_HTTr_Viability_MCF7: CCTE's 6-hour Cell Viability Assessment for the High-Throughput Transcriptomics (HTTr) Platform, in MCF-7 cells cultured in DMEM + 10% fetal bovine serum, Harrill Lab (AID 2284010; active means hit-call score of the fitted dose curve at least 0.9, where 1 is the maximum; inactive means score below 0.9)
Method in brief: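 PI exclusion, high-content imaging; 8-pt dilution series, 6 h exposure; bidirectional fit vs DMSO (neg. ctrl/baseline); gain of signal = loss of membrane integrity.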

[10] = STM_H9_OrnCyssISnorm_ratio: Stemina devTOX quickPredict H9 human embryonic stem cell (hESC)-based Assay for Ornithine (ORN):Cystine (CYSS) Ratio (AID 2283714)
Method in brief: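 Ratio of internal-standard-normalized ornithine to cystine, measured by UPLC-HRMS in spent media from the last 24 h. H9 cells kept pluripotent, dosed 72 h with daily media and compound renewal; DMSO 0.1% serves as baseline.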

[11] = STM_H9_NormalizedViability: Cytotoxicity Assessment at 120 hours in the Stemina devTOX quickPredict H9 human embryonic stem cell (hESC)-based Assay (AID 2283784)
Method in brief: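 CellTiter-Fluor RFU, background-subtracted, expressed relative to 0.1% DMSO neutral control by plate. Pluripotent H9 cells; treatment with daily re-dosing. Plates carried 1uM methotrexate (positive) and 5 nM methotrexate (negative) references.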

[12] = CCTE_Harrill_HTTr_Apoptosis_MCF7: CCTE's 6-hour Apoptosis Assessment for the High-Throughput Transcriptomics (HTTr) Platform, in MCF-7 cells cultured in DMEM + 10% fetal bovine serum, Harrill Lab (AID 2284011; active means hit-call score of the fitted dose curve at least 0.9, where 1 is the maximum; inactive means score below 0.9)
Method in brief: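 Read-out: CellEvent Caspase 3/7 Green signal by high content imaging, gain-of-signal indicating apoptosis. MCF-7 cells, DMEM + 10% FBS, eight-point dilution series, 6 h exposure. Curves fitted bidirectionally relative to DMSO negative control.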

[13] = CCTE_Harrill_HTTr_CellCount_MCF7: CCTE's Cell Proliferation Assessment for the High-Throughput Transcriptomics (HTTr) Platform, Harrill Lab (AID 2284012);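 further: count of Hoechst-stained nuclei per well by high-content imaging in MCF-7 cells; cells exposed to compound for six hours; intended direction is loss of nuclei count meaning fewer cells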
Method in brief: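 Readout: Hoechst nuclear count by high-content imaging. MCF-7, 8-point dilution series, 6 h exposure. Bidirectional fit vs DMSO baseline.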

[14] = target: Thyroid hormone receptor alpha (Rattus norvegicus) + Thyroid hormone receptor beta (Rattus norvegicus) (UniProt P18113+P63059); assay: TOX21_TR_LUC_GH3_Antagonist_Followup: Tox21 GH3 Thyroid Hormone Receptor Antagonism Luciferase Follow-Up Assay (AID 2283942)
Method in brief: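 Loss of T3-driven (1.0 nM final) reporter activity in GH3 cells was read by ONE-Glo luminescence after 24 h incubation at 37C; 15-point compound series spanned 92 uM to 5nM final, 1,500 cells/well.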

THRA (gene 7067) = THRA (gene 7067) (UniProt P10827); assay: TOX21_TRA_COA_Antagonist_Followup_ratio: Tox21 Thyroid Hormone Receptor alpha Antagonism through Coactivator Recruitment Follow-Up Assay, Ratio (AID 2283953)
Chain of THRA (gene 7067) (P10827 whole entry, looked up, the tested form may be a part): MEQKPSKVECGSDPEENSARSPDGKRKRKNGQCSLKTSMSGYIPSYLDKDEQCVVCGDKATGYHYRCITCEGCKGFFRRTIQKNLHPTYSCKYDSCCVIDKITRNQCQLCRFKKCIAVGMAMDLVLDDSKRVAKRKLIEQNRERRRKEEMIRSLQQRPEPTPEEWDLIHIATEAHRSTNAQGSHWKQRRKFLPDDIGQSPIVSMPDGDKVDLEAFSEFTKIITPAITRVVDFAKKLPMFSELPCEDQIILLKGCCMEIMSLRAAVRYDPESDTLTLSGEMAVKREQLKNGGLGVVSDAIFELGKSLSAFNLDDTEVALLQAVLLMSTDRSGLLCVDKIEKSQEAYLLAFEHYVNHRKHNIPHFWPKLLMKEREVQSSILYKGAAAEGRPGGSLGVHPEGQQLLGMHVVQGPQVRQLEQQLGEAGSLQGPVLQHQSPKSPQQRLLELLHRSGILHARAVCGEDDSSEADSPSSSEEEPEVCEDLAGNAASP
Method in brief: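 We measured antagonism of T3-type coactivator recruitment using a TR-FRET ratio (emission 520 and 495 nm) between a Tb-labelled anti-GST antibody on TRα LBD (2.5 nM) and SRC-2 peptide (200 nM). Activity was scaled between DMSO and T3 wells.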

THRB (gene 7068) [15] = target: THRB (gene 7068) (UniProt P10828); assay: TOX21_TRB_BLA_Antagonist_Followup_ratio: Tox21 Thyroid Hormone Receptor beta Antagonism Beta-lactamase (BLA) Follow-Up Assay, Ratio (AID 2283958)
Chain of THRB (gene 7068) (P10828 whole entry, looked up, the tested form may be a part): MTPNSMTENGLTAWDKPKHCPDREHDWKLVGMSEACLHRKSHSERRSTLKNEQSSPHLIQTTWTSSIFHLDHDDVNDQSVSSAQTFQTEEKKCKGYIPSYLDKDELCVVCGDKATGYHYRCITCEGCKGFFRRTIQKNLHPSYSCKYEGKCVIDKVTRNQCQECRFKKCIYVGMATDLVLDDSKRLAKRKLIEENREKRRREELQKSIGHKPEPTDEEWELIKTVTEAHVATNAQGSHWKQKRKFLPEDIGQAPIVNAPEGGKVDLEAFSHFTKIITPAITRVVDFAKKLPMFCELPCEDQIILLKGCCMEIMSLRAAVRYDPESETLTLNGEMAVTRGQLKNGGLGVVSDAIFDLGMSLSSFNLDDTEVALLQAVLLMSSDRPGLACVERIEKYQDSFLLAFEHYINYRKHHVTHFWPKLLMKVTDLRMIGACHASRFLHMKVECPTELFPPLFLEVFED
Method in brief: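 Read-out: blue/green (460:530 nm) ratio of cleaved to uncleaved CCF4-AM after 2 h at room temperature, fitted against DMSO baseline. HEK293T UAS-bla cells carrying GAL4-human TRβ LBD were exposed 18 h, 37C/5% CO2.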

THRB (gene 7068) [16] = target: THRB (gene 7068) (UniProt P10828); assay: TOX21_TRB_COA_Antagonist_Followup_ratio: Tox21 Thyroid Hormone Receptor beta Antagonism through Coactivator Recruitment Follow-Up Assay, Ratio (AID 2283967)
Method in brief: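 Coactivator recruitment to the GST-tagged TRb ligand-binding domain (5.0 nM) was read as the 520/495 nm TR-FRET ratio, using 200 nM fluorescein SRC-2 peptide and 2 nM terbium anti-GST. Scaled between DMSO and T3 wells; loss of signal fitted.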

[17] = target: Retinoic acid receptor RXR-alpha (Homo sapiens) (UniProt P19793); assay: TOX21_TR_RXR_BLA_Antagonist_Followup_ratio: Tox21 Thyroid Hormone Receptor beta Retinoid X Receptor alpha (RXRa) Antagonism Beta-lactamase (BLA) Follow-Up Assay, Ratio (AID 2283972)
Chain of Retinoic acid receptor RXR-alpha (Homo sapiens) (P19793 whole entry, looked up, the tested form may be a part): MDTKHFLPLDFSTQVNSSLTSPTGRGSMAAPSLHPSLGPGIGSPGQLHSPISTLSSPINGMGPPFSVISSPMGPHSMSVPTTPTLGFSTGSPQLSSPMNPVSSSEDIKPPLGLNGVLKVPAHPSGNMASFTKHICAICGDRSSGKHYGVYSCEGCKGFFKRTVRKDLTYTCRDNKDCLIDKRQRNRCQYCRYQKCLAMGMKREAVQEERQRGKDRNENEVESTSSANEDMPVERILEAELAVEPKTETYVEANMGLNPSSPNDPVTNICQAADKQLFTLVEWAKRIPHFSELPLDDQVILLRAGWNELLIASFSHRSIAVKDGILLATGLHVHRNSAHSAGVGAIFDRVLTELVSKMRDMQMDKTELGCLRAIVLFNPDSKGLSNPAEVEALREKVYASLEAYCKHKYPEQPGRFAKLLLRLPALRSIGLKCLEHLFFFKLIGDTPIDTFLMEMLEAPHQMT
Method in brief: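 Beta-lactamase reporter readout as cleaved/uncleaved substrate ratio (460:530 nm) after 2 h substrate loading at room temperature. GAL4-RXRa bla HEK293T cells were exposed 16 h at 37C to 11-point compound series; loss of signal scored against DMSO baseline.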

[18] = TOX21_TR_RXR_BLA_Antagonist_Followup_viability: Viability Assessment in the Tox21 Thyroid Hormone Receptor beta Retinoid X Receptor alpha (RXRa) Antagonism Beta-lactamase (BLA) Follow-Up Assay (AID 2283979)
Method in brief: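 Follow-up compounds (11 concentrations, triplicate) were incubated 16 h at 37C/5% CO2 with HEK293T RXRa-bla cells seeded at 2,500/well in charcoal-stripped-serum medium. ATP content by CellTiter-Glo luminescence gave viability; curves fitted in both directions against DMSO.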

Measured: AC50

Oc1c(Br)c(Br)c(Br)c(Br)c1Br
active: [2] 1.56 µM | [4] 0.886 µM
inactive: [1] | [3] | [5] | [6] | [7]

C[C@@H]1CC[C@H]2[C@@H](C)C(=O)O[C@@H]3O[C@@]4(C)CC[C@@H]1[C@]32OO4
inactive: [1] | [2] | [3] | [4] | [5] | [6] | [7] | [8]

c1ccoc1
inactive: [1] | [2] | [3] | [4] | [5] | [6] | [7]

C=CC(=O)OCCN(C)C
inactive: [1] | [2] | [3] | [4] | [5] | [6] | [7]

CCCCCCC(=O)CCCCCC/C=C/C[C@@H](O)[C@H](O)[C@@](N)(CO)C(=O)O
inactive: [1] | [2] | [3] | [4] | [5] | [6] | [7] | [8]

CCCC(=O)OC(C(Cl)(Cl)Cl)P(=O)(OC)OC (stereo unspecified)
inactive: [1] | [2] | [3] | [4] | [5] | [6] | [7] | [8]

C[C@]12CC[C@@H]3c4ccc(OC(=O)N(CCCl)CCCl)cc4CC[C@H]3[C@@H]1CC[C@@H]2OP(=O)(O)O
active: [2] 8.82 µM and 26.6 µM | [4] 7.01 µM and 23.1 µM | [6] 7.78 µM and 24.6 µM | [8] 8.9 µM and 36.3 µM
inactive: [1] | [3] | [5] | [7]

Clc1ccc(CCC(Cn2ccnc2)Sc2c(Cl)cccc2Cl)cc1 (stereo unspecified)
inactive: [1] | [2] | [3] | [5] | [6] | [7] | [8]
active: [4] 15.9 µM

O=Cc1ccccc1
inactive: [1] | [2] | [3] | [4] | [5] | [6] | [7] | [8]

O=[N+]([O-])c1ccc([As](=O)(O)O)cc1
inactive: [1] | [2] | [3] | [4] | [5] | [6] | [7] | [8]

COc1ccc2c3c1O[C@H]1[C@@H](O)C=C[C@H]4[C@@H](C2)NCC[C@@]341
inactive: [1] | [2] | [3] | [4] | [5] | [6] | [7] | [8]

COc1ccc(Cc2nccc3cc(OC)c(OC)cc23)cc1OC
inactive: [1] | [2] | [3] | [4] | [5] | [6] | [7] | [8]

CC(=O)[O][Sn]([c]1ccccc1)([c]1ccccc1)[c]1ccccc1
active: [1] 2.52 µM | [2] 6.42 µM | [3] 2.87 µM | [4] 17.7 µM | [5] 2.42 µM | [6] 18.4 µM | [7] 11.2 µM | [8] 8.98 µM

C1CN(P2(N3CC3)=NP(N3CC3)(N3CC3)=NP(N3CC3)(N3CC3)=N2)CCO1 (stereo unspecified)
active: [4] 23 µM
inactive: [1] | [2] | [3] | [5] | [6] | [7] | [8]

CCCC(C)(COC(N)=O)COC(=O)NC(C)C (stereo unspecified)
inactive: [1] | [2] | [3] | [4] | [5] | [6] | [7] | [8] | [9]

CC(O)CN1CCN(CC(=O)[O-])CCN(CC(=O)[O-])CCN(CC(=O)[O-])CC1.[Gd+3] (stereo unspecified)
inactive: [1] | [2] | [3] | [4] | [5] | [6] | [7] | [8]

CCCCCCCCCCCC[N+](C)(C)CCOc1ccccc1
active: [1] 28.1 µM and 30.3 µM | [2] 33.3 µM and 40.8 µM | [3] 53 µM and 22.3 µM | [4] 84.4 µM and 43.8 µM | [5] 37.5 µM and 16.3 µM | [6] 85.4 µM and 44.8 µM | [7] 54.3 µM and 33.6 µM | [8] 36.1 µM

[H+].[H+].[Hg+2].[O-]B([O-])[O-].[c-]1ccccc1
active: [1] 7.89 µM | [2] 1.73 µM | [3] 0.975 µM | [4] 1.17 µM | [5] 8.43 µM | [6] 5.39 µM | [7] 4.94 µM | [8] 18.3 µM

CCC1(c2cnc[nH]2)Cc2ccccc2C1
inactive: [1] | [2] | [3] | [4] | [5] | [6] | [7] | [8]

O=CC=Cc1ccccc1
active: [10] 83.9 µM | [11] 93.6 µM
not listed: [9] | [14] | THRA (gene 7067) | THRB (gene 7068) [15] | THRB (gene 7068) [16] | [17] | [18]
inactive: all other assays above

CCN(CC)CCO[C@H]1CC[C@@]2(C)C(=CC[C@@H]3[C@@H]2CC[C@]2(C)C(=O)CC[C@@H]32)C1
not listed: [9] | [10] | [11] | [12] | [13]
inactive: all other assays above

From PubChem BioAssay (EPA / NIEHS)
